A selection: hits, their analogues and other compounds. The true share with any hit is near 1.5%.
iPSC survival up: hiPSC single-cell survival enhancement. ATPlite luminescence; 100% = ROCK inhibitor wells, 0% = DMSO. survival enhancement, % at 20 µM. 360,000 compounds, 0.044% hits; in the data active = survival enhancement above about 18%;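 also: cells exposed to compounds for 16 hours before the ATP read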
ABCB6 inh MLPCN: inhibitors of human ABC transporter ABCB6. Q9NP58. K562-ABCB6 porphyrin accumulation, flow cytometry, 1 h; stronger effect = lower value. fluorescence ratio to DMSO, % at 10 µM. 360,000 compounds, 0.19% hits;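 active = fluorescence ratio to DMSO below 75%, the collection mean minus 3 SD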;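 also: signal is porphyrin accumulated inside mitochondria; 100% equals median channel fluorescence of DMSO control wells; lower ratio means ABCB6 inhibition with less porphyrin fluorescence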
TMEM16A inh: mouse TMEM16A channel inhibition, primary screen; Q8BHY3; HEK293 TMEM16A/YFP iodide influx fluorescence, ionomycin; normalized B-score (activity score, 25-100; higher = stronger inhibition) at 10 µM; 310,000 compounds, 1.2% hits; AID 588511;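 active = ratio plate-corrected score three or more library SD toward inhibition, starting fluorescence score within five deviations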;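 also: score derived from kinetic fluorescence span divided by baseline fluorescence per well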
Target sequence (Q8BHY3 whole entry, looked up): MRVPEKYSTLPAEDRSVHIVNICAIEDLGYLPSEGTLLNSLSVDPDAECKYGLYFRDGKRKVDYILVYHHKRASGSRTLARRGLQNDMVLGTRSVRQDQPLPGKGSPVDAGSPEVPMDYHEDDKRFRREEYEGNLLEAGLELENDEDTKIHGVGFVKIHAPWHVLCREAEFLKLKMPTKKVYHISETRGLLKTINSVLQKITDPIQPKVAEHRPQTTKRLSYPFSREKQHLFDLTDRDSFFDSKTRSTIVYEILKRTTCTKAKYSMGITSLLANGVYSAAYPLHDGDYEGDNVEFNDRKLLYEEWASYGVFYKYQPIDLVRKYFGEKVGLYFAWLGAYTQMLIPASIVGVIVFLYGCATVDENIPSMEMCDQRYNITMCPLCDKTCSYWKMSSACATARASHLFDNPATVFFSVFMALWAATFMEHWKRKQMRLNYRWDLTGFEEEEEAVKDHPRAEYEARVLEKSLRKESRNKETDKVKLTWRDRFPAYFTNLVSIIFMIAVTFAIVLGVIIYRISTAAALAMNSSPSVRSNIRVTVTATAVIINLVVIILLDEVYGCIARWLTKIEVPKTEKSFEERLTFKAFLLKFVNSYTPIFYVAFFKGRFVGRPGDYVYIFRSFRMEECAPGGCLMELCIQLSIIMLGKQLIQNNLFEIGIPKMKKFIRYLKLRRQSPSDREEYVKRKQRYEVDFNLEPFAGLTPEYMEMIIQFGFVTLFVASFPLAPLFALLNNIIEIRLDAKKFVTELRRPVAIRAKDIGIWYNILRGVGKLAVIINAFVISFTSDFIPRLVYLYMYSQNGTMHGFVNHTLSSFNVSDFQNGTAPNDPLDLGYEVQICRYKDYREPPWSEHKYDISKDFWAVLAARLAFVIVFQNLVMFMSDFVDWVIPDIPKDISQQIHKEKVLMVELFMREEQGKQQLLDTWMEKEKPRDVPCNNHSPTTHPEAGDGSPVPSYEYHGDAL
TMEM16A act: activators or potentiators of mouse TMEM16A chloride channel; HEK293 TMEM16A/YFP-H148Q/I152L, iodide quench fluorescence; stronger effect = lower value; B-score at 10 µM; AID 623877; Q8BHY3; 340,000 compounds, 0.3% hits;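 active = fluorescence-ratio B-score plate-corrected deviation score at least 3 library SD below zero, with starting fluorescence score within 5 deviations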;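 also: channel opened by trigger with iodide after compound preincubation; score built on the fluorescence ratio of max minus min over baseline; more negative score means more quench and so TMEM16A activation or potentiation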
DAGLB inhibitor: blocks human DAGLB lipase activity | inhibition, % at 5.17 µM | Q8NCG7 | 340,000 compounds, 0.059% hits | HEK293T DAGLB membrane lysate, EnzChek fluorogenic substrate | AID 504411; in the data active = inhibition above about 34%;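 also: 0% = enzyme with vehicle and 100% = wells lacking enzyme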
TMEM16A reconf: TMEM16A (mouse) chloride channel inhibition, re-confirmation; 2,300 compounds, 39% hits; HEK293 TMEM16A/YFP-H148Q, iodide quench fluorescence; ionomycin added to raise cell calcium; shares compounds with TMEM16A inh; inhibition, % at 10 µM;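 active = mean duplicate percent inhibition, scaled so buffer wells are 0 and the reference blocker 100, over three buffer SD above buffer mean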
TMEM16A Ca cntr: counter-screen for TMEM16A inhibitors: effect on calcium mobilization. shares compounds with TMEM16A inh. TMEM16A/YFP HEK293, Fluo4 calcium mobilization. calcium response (% of ionomycin), % at 10 µM. 2,300 compounds, 2% hits. AID 652231;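 active = duplicate-averaged calcium signal over 20% of the ionomycin maximum, relative to buffer baseline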;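 also: each well's signal is peak minus trough fluorescence divided by its pre-addition baseline; 0% = buffer wells and 100% = ionomycin wells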
Parental YFP cnt: acts in parental YFP-HEK293 cells lacking TMEM16A, counter-screen. YFP ratio F(max-min)/F0 at 10 µM. iodide YFP quench, ionomycin. 2,300 tested, under 10 active. shares compounds with TMEM16A inh;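 active = yellow fluorescent protein signal ratio exceeding the buffer control mean by over 5 SD of those controls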;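 also: ratio is mean of duplicate wells from kinetic YFP trace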
ClC-1 rat inh: blocks the rat ClC-1 voltage-dependent chloride channel. shares compounds with TMEM16A inh. 2,300 tested, under 10 active. CHO ClC-1-YFP, iodide influx fluorescence quench; iodide control reads 0, buffer control 100. ratio percent, % at 10 µM;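 active = duplicate-mean ratio percent above the mean of iodide-only control wells, which defines zero, plus 5 of their SD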;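 also: higher percent means stronger block of ClC-1 iodide influx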
* hit, by the source's call; i = inactive; / = no result given.

SMILES	iPSC survival up	ABCB6 inh MLPCN	TMEM16A inh	TMEM16A act	DAGLB inhibitor	TMEM16A reconf	TMEM16A Ca cntr	Parental YFP cnt	ClC-1 rat inh
Cc1ccc(C(=O)NCCONC(=O)c2ccc(C)cc2)cc1	0	102	i	i	-1	/	/	/	/
Cc1ccc(-c2cn(S(=O)(=O)c3cccc4nsnc34)nc2N)cc1	8	92	i	i	-4	/	/	/	/
O=C(CCc1ccccc1)N=C1SC2CS(=O)(=O)CC2N1c1ccccc1F (stereo unspecified)	0	104	i	i	1	/	/	/	/
O=c1[nH]c(=O)n(-c2ccc(F)cc2)c2c1C(C(F)(F)F)(C(F)(F)F)N=C(c1ccc(F)cc1)N2	-1	88	25*	i	8	26%*	i	-0.95	-24
CSc1ccccc1OCc1cc(C(=O)N2CCC(c3ccncc3)CC2)no1	0	84	100*	i	-4	i	i	-1.2	-20
COc1ccc(-n2c(=O)cc(N3CCN(c4ccccc4F)CC3)[nH]c2=O)cc1	-1	106	25*	i	-1	i	i	-1	-6
N#Cc1c(NC(=O)Cn2c(=O)oc3ccccc32)oc(-c2ccccc2)c1-c1ccccc1	-1	110	25*	i	4	28%*	i	-0.94	-12
Cc1c(C(=O)NCc2cccc(C(F)(F)F)c2)sc(=O)n1Cc1ccccc1F	5	103	/	/	/	/	/	/	/
Cc1ccc(C(=O)COC(=O)CCC(=O)Nc2cccc(Cl)c2)cc1[N+](=O)[O-]	-4	102	100*	i	-1	i	i	-0.91	-14
Cc1cc(C)c(S(=O)(=O)N2CCCc3ccccc32)c(C)c1	0	100	25*	i	-8	32%*	i	-1.2	-10
CC1(C(=O)Nc2ccc3c(c2)OCO3)Cc2c(-c3ccccc3)ccnc2O1 (stereo unspecified)	-2	96	/	/	/	/	/	/	/
CCOc1cc(C(=S)N2CCOCC2)ccc1OC(=O)c1ccc(C)cc1	0	91	25*	i	8	i	i	-0.93	-10
COc1ccc(NC(=O)C(CC(=O)O)Cc2ccccc2)cc1 (stereo unspecified)	-2	90	i	i	-1	/	/	/	/
S=C(NCCc1ccccc1)Nc1ccc(N2CCCCC2)cc1	-1	98	i	/	-2	i	i	-1	-6
C#CCOCCOCCOCCNc1nc(N2CCOCC2)nc(N2CCN(C(=O)CCCCCCCCCCNC(=O)[C@H]([C@@H](C)CC)n3cc(CCCCN=C(N)N)nn3)CC2)n1	10	96	i	i	4	/	/	/	/
CC(C)Cc1nc(N2CCN(C(=O)c3ccco3)CC2)c(C#N)c2c1CCCC2	-1	104	25*	i	-6	i	i	-1.3	-10
CCOC(=O)c1[nH]c2ccc(OC)cc2c1NC(=O)CCN1CCSCC1	0	102	i	i	-3	/	/	/	/
Cc1noc(C)c1COc1cccc(C(=O)NCCc2c[nH]c3ccccc23)c1	4	96	25*	i	-1	i	i	-1.1	-3
COC(=O)c1cn(C(=O)c2cccc(Br)c2)c2ccccc12	0	94	i	i	2	/	/	/	/
CC1(C)OC1(C#N)c1ccccc1 (stereo unspecified)	3	88	/	i	-1	/	/	/	/
Cc1ccc(-c2noc(CCC(=O)NCC3CCCO3)n2)cc1 (stereo unspecified)	-4	89	i	i	-1	/	/	/	/
Cc1nc(NS(=O)(=O)c2ccc(Cl)s2)c2c3c(sc2n1)CCCC3	1	103	25*	i	7	17%*	i	-0.91	-26
CC(C)(C)NC(=O)COC(=O)c1snc(C(=O)NC2CCCCC2)c1N	-2	92	100*	i	-3	i	i	-0.99	-20
COc1ccccc1N1CCN(c2cc(=O)n(-c3ccccc3Cl)c(=O)[nH]2)CC1	0	97	100*	i	-1	i	i	-1	-8
COc1cccc(CNc2nc3cc(-c4ccccc4C)sc3c(=O)n2C)c1OC	1	97	/	/	/	/	/	/	/
SMILES	iPSC survival up	ABCB6 inh MLPCN	TMEM16A inh	TMEM16A act	DAGLB inhibitor	TMEM16A reconf	TMEM16A Ca cntr	Parental YFP cnt	ClC-1 rat inh
CC(C)(C)c1ccc(S(=O)(=O)NC(=O)C2(C)CCN2C(=O)Cc2cc(F)ccc2F)cc1 (stereo unspecified)	-2	107	/	/	/	/	/	/	/
COc1cc2c(C#CCCCO)c(-c3ccsc3)oc(=O)c2cc1OC	0	97	/	i	0	/	/	/	/
Cc1nc(N2CCN(C(=O)c3ccco3)CC2)c(C#N)c2c1CCCC2	2	96	i	i	-8	/	/	/	/
COCC(O)Cn1ccnc1N=Nc1ccccc1 (stereo unspecified)	1	94	/	/	/	/	/	/	/
O=S(=O)(Nc1nc2ccccc2nc1Nc1ccc(N2CCOCC2)cc1)c1cc(Cl)ccc1Cl	-2	104	100*	i	2	42%*	26%*	-1	-10
N#CCCCSc1nnc(CSc2nc3ccccc3s2)n1-c1ccccc1	2	103	i	i	1	/	/	/	/
CCN1C(=O)C(CC(=O)Nc2ccc(F)cc2)N(CCc2ccc(OC)cc2)C1=S (stereo unspecified)	-1	99	25*	i	-2	i	i	-0.96	-1
COCCNC(=O)c1ccc2c(c1)CCN2S(C)(=O)=O	3	98	i	i	0	/	/	/	/
COc1cc2nc(N3CCNCC3)nc(N)c2cc1OC	-2	91	100*	i	-2	i	i	-0.73	-4
CC1(C)C[C@@H]2C[C@@](C)(CN2C(=O)c2cc(COc3cccc(C(F)(F)F)c3)on2)C1	0	101	25*	i	-8	i	i	-1.2	-14
Cc1ccc(S(=O)(=O)CCC(=O)N2CCN(c3ccc([N+](=O)[O-])cc3)CC2)cc1	1	94	i	i	-1	/	/	/	/
Cc1ccc(S(=O)(=O)Nc2nc3ccccc3nc2Nc2cccc(S(=O)(=O)N3CCCC3)c2)cc1	0	165	i	i	3	/	/	/	/
O=C(NCCc1cn2ccccc2n1)c1cc(COc2ccc3ncccc3c2)on1	0	89	100*	i	2	19%*	i	-1.1	-29
